Experiments:
[1] = NFkB reporter suppression in cystic fibrosis bronchial cells – cell-based, uHTS hits, panel, cytotoxicity readout, dose response (AID 624344); details: CF bronchial epithelial cells, PAF-induced NFkB reporter inhibition, with PAF, run 1; at 79 µM (top of the series) unless noted
[2] = as above; details: CF bronchial epithelial cells, PAF-induced NFkB reporter inhibition, with PAF, run 2; at 79 µM (top of the series) unless noted

## O=C(N/N=C/c1ccccc1)c1[nH]c2ccc(Br)cc2c1-c1ccccc1
[1]
  inhibition: 76.6%
[2]
  inhibition: 79.5%

## O=c1cc(-c2ccccc2Cl)oc2c([N+](=O)[O-])c(O)cc(O)c12
[1]
  inhibition: 101%
[2]
  inhibition: 109%

## COc1ccc(NC(=O)Nc2nnc(-c3ccncc3)s2)cc1
[1]
  inhibition: 67.9%
[2]
  inhibition: 68.6%

## C=Cc1ccc(CC2(C)C(=O)Nc3ccc(-c4cccnc4)cc32)cc1 (stereo unspecified)
[1]
  inhibition: 113%
[2]
  inhibition: 102%

## CC(C)C[C@H](CO)Nc1nc(Nc2cccc(Cl)c2)c2ncn(C(C)C)c2n1
[1]
  inhibition: 112%
[2]
  inhibition: 100%

## Oc1ccc(C[C@H]2CNC(=S)N2CC2CCCN2C[C@H](Cc2ccc(O)cc2)N2C[C@H](Cc3ccc(O)cc3)N(CC3CCCCC3)C2=S)cc1 (stereo partly specified)
[1]
  inhibition: 101%
[2]
  inhibition: 105%

## N=C1N(c2ccccc2)C(=S)C(=Nc2ccccc2)N1c1ccccc1
[1]
  inhibition: 114%
[2]
  inhibition: 103%

## CCOC(=O)Nc1nc(-c2ccccc2)c(C(=O)c2ccccc2)s1
[1]
  inhibition: 99.4%
[2]
  inhibition: 78.8%

## Fc1ccccc1-c1csc(=Nc2cccnc2)n1CCCn1ccnc1
[1]
  inhibition: 116%
[2]
  inhibition: 94.9%

## COc1cccc(NC(=O)Nc2nnc(CC(=O)Nc3ccccc3)s2)c1
[1]
  inhibition: 90.4%
[2]
  inhibition: 85.1%

## C=C1C(=O)[C@]23C[C@H]1CCC2[C@]1(C)C(=O)CC[C@@](C)(C(=O)O)C1C[C@@H]3O (stereo partly specified)
[1]
  inhibition: 98.9%
[2]
  inhibition: 89.8%

## O=C1C(=Cc2ccccc2[N+](=O)[O-])Cc2ccccc21
[1]
  inhibition: 68.5%
[2]
  inhibition: 106%

## COc1cc2c(c(OC)c1OC)-c1ccc(SC)c(=O)cc1C(NC(=O)C(F)(F)F)CC2 (stereo unspecified)
[1]
  inhibition: 72.8%
[2]
  inhibition: 79%

## C=CCN(CC=C)c1ncnc2[nH]ncc12
[1]
  inhibition: 99.9%
[2]
  inhibition: 109%

## CNc1ccc2ncc(-c3ccc(OC)c(OC)c3)n2n1
[1]
  inhibition: 106%
[2]
  inhibition: 118%

## CC(=O)Oc1ccc(N(C(C)=O)S(=O)(=O)c2cccs2)c2ccccc12
[1]
  inhibition: 92.7%
[2]
  inhibition: 62.6%

## NC(=O)c1nsc(C(=O)N(c2ccccc2)C(C(=O)NCc2ccc(F)cc2)c2ccc(O)cc2)c1N (stereo unspecified)
[1]
  inhibition: 102%
[2]
  inhibition: 108%

## COc1cccc2c(SCC(=O)N/N=C/c3ccccc3)cc(C)nc12
[1]
  inhibition: 104%
[2]
  inhibition: 106%

## C=C(C)[C@@H]1CCC2(C(=O)O)CC[C@]3(C)[C@H](CC[C@@H]4[C@@]5(C)CCC(=O)C(C)(C)[C@@H]5CC[C@]43C)[C@@H]12 (stereo partly specified)
[1]
  inhibition: 86.7%
[2]
  inhibition: 102%

## COc1ccc(-c2[nH]ncc2-c2ccc3c(c2)OCCO3)c(O)c1
[1]
  inhibition: 107%
[2]
  inhibition: 114%

## COc1ccc(-c2oc3ccc(-c4ccc5c(c4)OCO5)cc3c2C#CC2(O)CCCCC2)cc1
[1]
  inhibition: 101%
[2]
  inhibition: 91.6%

## Cc1cccc(CS(=O)(=O)c2ncc(Cl)c(C(=O)NCc3ccccc3)n2)c1
[1]
  inhibition: 92.1%
[2]
  inhibition: 88.2%

## COc1cccc(-c2cnc3c(NC=O)cc(-c4ccc(OC)cc4OC)cn23)c1
[1]
  inhibition: 98.2%
[2]
  inhibition: 86.1%

## CN(C)CCCN(C(=O)CCOc1ccccc1)c1nc2ccc(F)cc2s1
[1]
  inhibition: 101%
[2]
  inhibition: 105%

## COc1ccccc1NS(=O)(=O)c1ccc(-c2cnc(C3CC3)o2)cc1
[1]
  inhibition: 82.8%
[2]
  inhibition: 97.8%

## c1nc(N2CCOCC2)c2c3c(sc2n1)CCCC3
[1]
  inhibition: 98.5%
[2]
  inhibition: 107%

## COc1ccc(-n2nc(C(=O)NCC(=O)Nc3cc(OC)c(OC)c(OC)c3)c3ccccc3c2=O)cc1Cl
[1]
  inhibition: 96.2%
[2]
  inhibition: 95.1%

## CCCN(CC)c1ncnc2[nH]ncc12
[1]
  inhibition: 106%
[2]
  inhibition: 108%

## C=C1C(=O)O[C@@]23[C@H]1CC[C@@H](C)[C@@H]2CC[C@@]1(C)O[C@@H]31
[1]
  inhibition: 113%
[2]
  inhibition: 105%

## O=C(Nc1ccc(F)cc1)Nc1ccc(N2CCCC2)c(S(=O)(=O)Nc2ccccc2Cl)c1
[1]
  inhibition: 111%
[2]
  inhibition: 89.3%

## Nc1nc(N)nc(-c2cc(O)ccc2O)n1
[1]
  inhibition: 105%
[2]
  inhibition: 116%

## Nc1nc(N)nc(-c2ccc(Cl)c(Cl)c2)n1
[1]
  inhibition: 116%
[2]
  inhibition: 101%

## COc1ccc(CN(C(=O)CSc2nnc(-c3c[nH]c4ccccc34)o2)c2ccc(F)cc2)cc1OC
[1]
  inhibition: 101%
[2]
  inhibition: 103%

## Cc1ccc(-c2n[nH]c(=S)n2/N=C/c2ccncc2)cc1
[1]
  inhibition: 111%
[2]
  inhibition: 96%

## Cc1ccc(NC(=O)c2nc[nH]c2C(=O)NCCCNC(=O)c2[nH]cnc2C(=O)Nc2ccc(C)cc2)cc1
[1]
  inhibition: 108%
[2]
  inhibition: 95.2%

## Cc1ccccc1S(=O)(=O)Cc1ccc(C(=O)N2CCN(c3cccc(C)c3C)CC2)o1
[1]
  inhibition: 103%
[2]
  inhibition: 114%

## CS(=O)(=O)Nc1cccc(-c2cc(NC=O)c3ncc(-c4ccc(F)cc4)n3c2)c1
[1]
  inhibition: 84%
[2]
  inhibition: 88.3%

## CCCCCOC(=O)c1[nH]c2c(c1C)C(=O)CC(c1ccco1)C2 (stereo unspecified)
[1]
  inhibition: 75%
[2]
  inhibition: 62.8%

## COc1ccc(/C=C/C(=O)c2cc(F)ccc2OC(=O)c2ccccc2C)cc1OC
[1]
  inhibition: 4.66%
[2]
  inhibition: 90.3%

## Cc1ccc(NC(=O)c2cc(C(=O)c3cc(Cl)ccc3O)cn(-c3ccc(C)cc3)c2=O)cc1
[1]
  inhibition: 65.5%
[2]
  inhibition: 96.9%

## CC(=O)Oc1c(Br)cc(N(C(C)=O)S(=O)(=O)c2ccccc2)c2ccccc12
[1]
  inhibition: 72.3%
[2]
  inhibition: 88.1%

## COc1ccc(OC)c(-c2nnc3n2N=C(c2ccc(OC)c(OC4CCOC4)c2)CS3)c1 (stereo unspecified)
[1]
  inhibition: 103%
[2]
  inhibition: 107%

## CCCNC(=O)COC(=O)c1ccccc1C(=O)c1ccc(Cl)c([N+](=O)[O-])c1
[1]
  inhibition: 96.2%
[2]
  inhibition: 99.9%

## O=C(Nc1ccc(Br)c2ccccc12)c1ccc2ccccc2c1O
[1]
  inhibition: 112%
[2]
  inhibition: 104%

## COc1cccc(-c2ccc3ncnc(NCc4cccnc4)c3c2)c1
[1]
  inhibition: 103%
[2]
  inhibition: 100%

## CC1(Cc2cccc(F)c2)C(=O)Nc2ccc(-c3cccnc3)cc21 (stereo unspecified)
[1]
  inhibition: 112%
[2]
  inhibition: 98.2%

## Cc1ccc(CSc2nccc(-c3c(C)nc4ccccn34)n2)cc1
[1]
  inhibition: 101%
[2]
  inhibition: 102%

## CN(Cc1ccccc1)c1ncnc(N)c1[N+](=O)[O-]
[1]
  inhibition: 115%
[2]
  inhibition: 102%

## CC1=C(C(=O)OCc2ccc3c(c2)OCO3)C(c2cccc([N+](=O)[O-])c2)NC(=O)N1 (stereo unspecified)
[1]
  inhibition: 79.1%
[2]
  inhibition: 92.2% [at 19.8 µM]

## COc1ccc2c(=O)cc(-c3ccncc3)oc2c1OC
[1]
  inhibition: 116%
[2]
  inhibition: 103%

## C=CCSc1nc2ccccc2n1C(=O)/C=C/c1ccc(OC)c(OC)c1
[1]
  inhibition: 115%
[2]
  inhibition: 102%

## O=C1C=C(NC2=CC3OC(c4ccccc4)OCC3OC2=O)CCC1 (stereo unspecified)
[1]
  inhibition: 103%
[2]
  inhibition: 111%

## N#Cc1ccsc1NC(=O)c1ccc(Cl)c([N+](=O)[O-])c1
[1]
  inhibition: 74%
[2]
  inhibition: 101%

## Cc1c([N+](=O)[O-])c2ccc(O)cc2n1-c1ccccc1
[1]
  inhibition: 109%
[2]
  inhibition: 94.8%

## CCn1c2ccccc2c2cc(/C=N/O)ccc21
[1]
  inhibition: 114%
[2]
  inhibition: 105%

## O=C(/C=C/c1cccs1)Nc1cccc(NC(=O)/C=C/c2cccs2)n1
[1]
  inhibition: 97.2%
[2]
  inhibition: 96.4%

## FC(F)(F)c1nnc2c(Sc3ccccc3)nc3ccccc3n12
[1]
  inhibition: 92.8%
[2]
  inhibition: 88.4%

## CCCc1nnc(NC(=O)c2nc(S(=O)(=O)Cc3ccc(C)cc3)ncc2Cl)s1
[1]
  inhibition: 89%
[2]
  inhibition: 86.5%

## COc1ccc(-n2nnnc2S(=O)(=O)Cc2ccc(C(=O)O)cc2)cc1
[1]
  inhibition: 74.7%
[2]
  inhibition: 102%

## O=C(c1ccccc1)C1OC1C(=O)c1ccccc1 (stereo unspecified)
[1]
  inhibition: 101%
[2]
  inhibition: 109%

## Cc1ccc(C)c(S(=O)(=O)N(C(=O)c2ccncc2)c2ccc(OC(=O)c3ccncc3)cc2)c1
[1]
  inhibition: 104%
[2]
  inhibition: 118%

## O=[N+]([O-])c1ccc(NC(=S)NCCc2ccc(F)cc2)cc1
[1]
  inhibition: 115%
[2]
  inhibition: 105%

## Cn1cccc1C(=O)NC(=O)COC(=O)c1ccc(S(C)(=O)=O)c([N+](=O)[O-])c1
[1]
  inhibition: 92.6%
[2]
  inhibition: 98.1%

## CC1CCc2c(sc3ncnc(N4CCOCC4)c23)C1 (stereo unspecified)
[1]
  inhibition: 114%
[2]
  inhibition: 101%

## CCCc1nc(Cl)c(C#N)c2c1CCCC2
[1]
  inhibition: 97.8%
[2]
  inhibition: 98.1%

## CC(=O)c1ccc(Nc2ncnc3ccc(Br)cc23)cc1
[1]
  inhibition: 91.3%
[2]
  inhibition: 98.4%

## CCOC(=O)c1c(C)cc2c(CO)n[nH]c(=O)c2c1C
[1]
  inhibition: 104%
[2]
  inhibition: 95.8%

## CC1CCN(Cc2c(C(=O)N/N=C/c3ccc(C(C)(C)C)cc3)nnn2-c2nonc2N)CC1
[1]
  inhibition: 98.1%
[2]
  inhibition: 108%

## S=c1[nH]nc(-c2ccncc2)n1/N=C/C(Cl)=C\c1ccccc1
[1]
  inhibition: 101%
[2]
  inhibition: 109%

## c1cncc(CNc2ncnc3ccc(-c4ccoc4)cc23)c1
[1]
  inhibition: 113%
[2]
  inhibition: 98.2%

## Clc1ccccc1C1=Nn2c(nnc2-c2ccncc2)SC1
[1]
  inhibition: 109%
[2]
  inhibition: 100%

## Cc1c(O)ccc2c(-c3ccccc3)cc(=O)oc12
[1]
  inhibition: 105%
[2]
  inhibition: 114%

## CCNC(=O)C1(C)CCCN(Cc2ccc(-c3ccccc3)o2)C1 (stereo unspecified)
[1]
  inhibition: 94%
[2]
  inhibition: 74.8%

## CN(C)CCCN(C(=O)CCOc1ccccc1)c1nc2c(F)cccc2s1
[1]
  inhibition: 99.3%
[2]
  inhibition: 99.1%

## Nc1cc2c(cc1Br)-c1ccccc1C2=NO
[1]
  inhibition: 93.5%
[2]
  inhibition: 106%

## COc1cc2oc(=O)cc(-c3ccc(-c4ccc(N(C)C)cc4)cc3)c2c(OC)c1OC
[1]
  inhibition: 54.9%
[2]
  inhibition: 69.4%

## Cc1cc(N2C(=O)C(O)=C(C(=O)c3ccc(C)o3)C2c2cccc(Oc3ccccc3)c2)no1 (stereo unspecified)
[1]
  inhibition: 64%
[2]
  inhibition: 82.8%

## C=C1C(=O)O[C@@H]2[C@H]1CC[C@H](C)[C@]1(O)CCC(=O)[C@@]21C
[1]
  inhibition: 101%
[2]
  inhibition: 108%

## COc1ccc(-c2cn[nH]c2-c2ccc(OCc3ccc([N+](=O)[O-])cc3)cc2O)cc1
[1]
  inhibition: 105%
[2]
  inhibition: 115%

## CN(Cc1ccco1)c1ncnc2ccc(-c3ccoc3)cc12
[1]
  inhibition: 114%
[2]
  inhibition: 101%

## Cc1nc2c(O)c3c(c(O)c2nc1C)C1C=CC3CC1
[1]
  inhibition: 114%
[2]
  inhibition: 103%

## COc1cccc(NC(=O)CN(C)CC(=O)Nc2ccc(C)c([N+](=O)[O-])c2)c1
[1]
  inhibition: 80.7%
[2]
  inhibition: 101%

## c1nc(NCc2ccc3c(c2)OCO3)c2cc(-c3ccoc3)ccc2n1
[1]
  inhibition: 102%
[2]
  inhibition: 102%

## C=CC[C@@H](CC(=O)N[C@H](CO)Cc1ccccc1)C(=O)NC[C@H](OC(=O)[C@@H](CC=C)Cc1ccc(F)cc1)c1ccccc1
[1]
  inhibition: 101%
[2]
  inhibition: 108%

## CS(=O)(=O)Nc1ccc(-c2cnc3cccnn23)cc1
[1]
  inhibition: 95.8%
[2]
  inhibition: 102%

## CN(c1ncnc(N)c1[N+](=O)[O-])C1CCCCC1
[1]
  inhibition: 115%
[2]
  inhibition: 102%

## CN(C)c1ccc(Nc2ncnc3ccc(Br)cc23)cc1
[1]
  inhibition: 104%
[2]
  inhibition: 118%

## O=C(NNc1ccccc1Br)C(O)(c1cccc(C(F)(F)F)c1)c1cccc(C(F)(F)F)c1
[1]
  inhibition: 103%
[2]
  inhibition: 104%
